# In PubChem BioAssay AID485344 (National Center for Advancing Translational Sciences (NCATS), 2010):
# Screen size: about 340,000 compounds; about 6,900 (2%) were called active. This excerpt belongs to a sample that is enriched for actives. A number with no mark means an inactive call. No stated cut-off is given here; in the data, active means inhibition above about 30%; inactive means below that, where a call was filed.
# Target: D(2) dopamine receptor (Homo sapiens) (UniProt P14416)
# Assay: HTS Assay for Allosteric Antagonists of the Human D2 Dopamine Receptor: Primary Screen for Antagonists; further: 0% is about no effect
# Conditions: HEK293 TREx D2 cells, calcium flux, dopamine EC80; at 10 µM; stronger effect = higher value
# Summary of the method: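 Read-out: kinetic calcium fluorescence (1 cycle/s) in inducible HEK293 T-REx D2 cells after an EC80 dopamine addition that followed 180 s compound preincubation. Loss of the dopamine response indicates antagonism.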
# Chain of D(2) dopamine receptor (Homo sapiens) (P14416 whole entry, looked up): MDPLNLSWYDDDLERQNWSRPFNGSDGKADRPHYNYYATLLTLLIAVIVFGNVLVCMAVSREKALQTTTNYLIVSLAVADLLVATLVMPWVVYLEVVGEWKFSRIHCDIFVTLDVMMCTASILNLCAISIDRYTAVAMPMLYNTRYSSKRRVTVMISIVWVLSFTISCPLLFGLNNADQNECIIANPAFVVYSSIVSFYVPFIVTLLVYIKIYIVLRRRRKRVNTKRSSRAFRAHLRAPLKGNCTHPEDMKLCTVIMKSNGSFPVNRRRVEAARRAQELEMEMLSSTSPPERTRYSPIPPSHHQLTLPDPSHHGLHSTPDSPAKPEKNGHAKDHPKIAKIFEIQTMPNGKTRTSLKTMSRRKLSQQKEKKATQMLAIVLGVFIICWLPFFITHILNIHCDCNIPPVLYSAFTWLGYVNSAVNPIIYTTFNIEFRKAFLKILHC
row,Compound,inhibition
1,COc1ccc(CN2CC(C(=O)NC3CCCCC3)CC2=O)cc1 (configuration not stated),9.38%
2,CCCCc1ccc(NC(=O)CN2C(=O)NC(Cc3ccccc3)C2=O)cc1 (configuration not stated),16.7%
3,CC(=O)c1ccc(NC(=O)C2CC(=O)Nc3nc4ccccc4n32)cc1 (configuration not stated),-1.67%
4,COc1cc(-c2nnn(CC(=O)NCc3ccccc3)n2)cc(OC)c1OC,-2.02%
5,COc1ccc([C@H]2CC(=O)C=C(/C=C/c3ccccc3)C2)cc1,11.1%
6,O=C(C(Cl)Cl)N1CCN(c2ccccn2)CC1,1.9%
7,COc1ccc(Cl)cc1NC(=O)CN(C)C(=O)c1ccc2n[nH]nc2c1,-5.47%
8,Cc1cc(C(=O)OCC(=O)Nc2ccccc2Cl)c(C)o1,3.84%
9,O=S(=O)(NCCS(=O)(=O)N1CCN(c2ccccc2)CC1)c1ccc(F)cc1,-7.02%
10,CCOC(=O)N1CCN(C(=O)c2ccccc2N(Cc2ccccc2)S(=O)(=O)c2ccc(OC)cc2)CC1,-13.3%
11,CCN(C(=O)CSc1ncnc2sccc12)c1c(N)n(Cc2ccccc2)c(=O)[nH]c1=O,-15.3%
12,CN1CCN(CCNC(=O)Nc2ccc([N+](=O)[O-])cc2)CC1,11.3%
13,CCCCN(C(=O)c1nn(C)c(=O)c2ccccc12)c1c(N)n(CCC)c(=O)[nH]c1=O,-7.93%
14,O=C(Nc1ccc2c(c1)OCO2)C1CC1(Cl)Cl (configuration not stated),4.68%
15,CCN(C(=O)COC(=O)c1c(NC(C)=O)sc(C)c1C)C1CCS(=O)(=O)C1 (configuration not stated),9.33%
16,COc1ccccc1CC(=O)Nc1ccc(S(=O)(=O)N2CCCC2)cc1,39.2% (active)
17,Cc1cc(NC(=O)CCC2COc3ccccc3O2)no1 (configuration not stated),16.6%
18,O=S(=O)(c1cccs1)N1CCN(CCOc2ccccc2)CC1,-9.4%
19,Cc1ccc2cc(CCNC(=O)c3c(-c4ccccc4Cl)noc3C)c(=O)[nH]c2c1,34% (active)
20,Cc1cc(=O)oc2cc(OCCC[n+]3ccccc3)ccc12,13.4%
21,O=C(C1CC(=O)N(C2CCCC2)C1)N1CCN(c2cccc(C(F)(F)F)c2)CC1 (configuration not stated),11.8%
22,O=C(Nc1ccccc1)Nc1nc2ccccc2s1,38.1% (active)
23,CC(=O)C1=C(C)NC(=O)NC1c1cc(Br)ccc1OCC#N (configuration not stated),-0.972%

row,Compound,inhibition
1,CC(C)(C)n1ncc2c(=O)n(Cc3c(Cl)cccc3Br)cnc21,-6.49%
2,COc1ccccc1NS(=O)(=O)c1ccc(C(=O)N2CCN(c3ccccc3O)CC2)cc1,-20.7%
3,CCCN(CC(=O)Nc1ccccc1C)C(=O)c1ccc2[nH]c3c(c2c1)CC(C)CC3 (configuration not stated),-19.6%
4,CCCN(CC(=O)NC(=O)NC1CCCCC1)CC(=O)Nc1cc(Cl)ccc1Cl,-13.3%
5,COc1cc(OC)cc(C(=O)NNC(=O)CCOc2ccccc2OC)c1,23.6%
6,CC(C)(CNC(=O)CNC(=O)C1CCCCC1)N1CCOCC1,-45.4%
7,O=C(CCNC(=O)c1ccc(Br)cc1)NCCCc1ccccc1,34.2% (active)
8,COc1cccc(CNC(=O)C(=O)NCCC2CCCCN2S(=O)(=O)c2ccc(C)cc2)c1 (configuration not stated),-3.22%
9,COCCn1c(C)cc(C(=O)CSc2ncnc3sc4c(c23)CCC4)c1C,9.53%
10,O=C(NCc1ccncc1)c1cccc(NS(=O)(=O)c2ccc(F)c(F)c2)c1,26.4%
11,CCN1CCN(C(=O)N[C@@H](C(=O)N[C@@H]2C(=O)N3C(C(=O)O)=C(CSc4nnnn4C)CS[C@H]23)c2ccc(O)cc2)C(=O)C1=O,-6.07%
12,COc1ccccc1CC(=O)NCCc1c[nH]c2ccccc12,-11.6%
13,COc1ccccc1N1CCN(C(=O)C2Cc3ccccc3CN2C(=O)c2ccco2)CC1 (configuration not stated),-23.2%
14,O=C(CNS(=O)(=O)c1ccc2c(c1)OCCCO2)N1CCN(c2ccc(F)cc2)CC1,-12.5%
15,COc1ccc(NC(=O)c2sc(N)nc2-c2ccccc2)cc1,-6.34%
16,O=C(CCCN1C(=O)/C(=C\c2ccccc2)SC1=S)Nc1ccccc1O,-8.37%
17,CCCCCCn1c(CN2CCCC(C)C2)nc2c1c(=O)n(C)c(=O)n2C (configuration not stated),2.89%
18,CCn1cc(C(=O)N2CCN(Cc3ccc4c(c3)OCO4)CC2)c2cc(OC)c(OC)cc2c1=O,32.8% (active)
19,O=C(CCCN1CCc2[nH]c3ccc(F)cc3c2C1)c1ccc(F)cc1,92.7% (active)
20,COc1cc(OC)cc(C(=O)NC(=S)N2CCN(c3ccc(C(F)(F)F)cc3[N+](=O)[O-])CC2)c1,30% (active)
21,NS(=O)(=O)c1ccc(CNC(=O)c2cccc(Oc3ccccc3)c2)cc1,9.32%
22,N#CCCCn1c(O)c(N=NC(=O)C(O)c2ccccc2)c2ccccc21 (configuration not stated),38.5% (active)
23,O=c1c2ccccc2ccc2ccc(P(=O)(O)O)cc12,1.32%

row,Compound,inhibition
1,O=C1C=C(c2cccc(Br)c2)C[C@@H](c2ccc(F)cc2)C1,-5.1%
2,O=C(c1cccs1)N1CCN(Cc2ccc3c(c2)OCO3)CC1,86.6% (active)
3,CC(=O)N1c2ccc(S(=O)(=O)N(C)CC(=O)N(C)Cc3ccccc3)cc2CC1C (configuration not stated),36.2% (active)
4,O=C(COC(=O)Cn1[nH]c(=O)c2ccccc2c1=O)Nc1ncc(Cl)cc1Cl,-24.9%
5,N#Cc1cccc(NC(=O)C2CCCN(C(=O)c3ccc(Cl)cc3)C2)c1 (configuration not stated),19.5%
6,CCCSc1ncccc1C(=O)O,-16.5%
7,O=C(CCC(=O)c1cccs1)NC1CCCCCC1,-3.48%
8,O=C(N/N=C/c1c[nH]c2ccccc12)c1cc2ccccc2o1,-9.07%
9,CCc1nnc(NC(=O)CSc2nnc(Cc3ccccc3)n2-c2ccc(OC)cc2)s1,0.9%
10,COc1ccc(NC(=S)N2CCC(NC(=O)c3cccc(F)c3)CC2)cc1,-6.43%
11,CC(CCN1CCN=C1N(C)C)c1ccccc1 (configuration not stated),8.97%
12,O=C(Cn1c(=O)sc2ccccc21)Nc1ccc2c(c1)OCCO2,-10.2%
13,Cc1ccc(C2C3=C(Nc4[nH]n(-c5ccccc5)c(=O)c42)c2ccccc2C3=O)cc1 (configuration not stated),-28.5%
14,CC(C)OCCCNc1ncnc2c1[nH]c1ccc(F)cc12,-11.8%
15,CCOC(=O)C1CCCN(C(=O)c2ccc(C)c(S(=O)(=O)N3CCCCC3)c2)C1 (configuration not stated),-2.03%
16,O=C(Cc1ccc(S(=O)(=O)N2CCOCC2)s1)N1CCN(c2ccc(C(F)(F)F)cc2[N+](=O)[O-])CC1,-7.45%
17,CCN(CC(=O)NCc1ccc(Cl)cc1)C(=O)CSc1ccccc1,-4.45%
18,OC(COc1cccc2ccccc12)CN1CCN(c2ccccn2)CC1 (configuration not stated),75.1% (active)
19,CCn1c(SCC(=O)Nc2nccs2)nnc1-c1ccco1,83% (active)
20,Cc1ccc(NC(=O)OCCNC(=O)c2ccncc2)cc1,-36.9%
21,COC(=O)c1ccc(-c2c(-c3ccccc3)ncc3cc(OC)c(OC)cc23)cc1,-1.67%
22,COc1ccccc1N1CCN(C(=O)c2cc3c(-c4ccc(Cl)cc4)nn(C)c3s2)CC1,31% (active)
23,CN1C(=O)/C(=C\c2ccc(-c3ccccc3)o2)SC1=S,16.2%

row,Compound,inhibition
1,CCOC(=O)N1CCN(c2c(NCCN3CCN(c4ccccc4F)CC3)c(=O)c2=O)CC1,-8.27%
2,Cc1ccc2c(c1)N(C(=O)CCC(=O)NCc1cccnc1)CCO2,13.2%
3,O=C(CCCCn1c(=O)[nH]c2ccccc2c1=O)NCc1ccc2c(c1)OCO2,-1.23%
4,O=C(NC1CCCCC1)c1ccc(-c2ccc(Cl)cc2)o1,17.9%
5,O=C(N[C@@H](Cc1ccccc1)C(=O)OCc1ccccc1)c1nc[nH]c1C(=O)N[C@@H](Cc1ccccc1)C(=O)OCc1ccccc1,13.9%
6,COc1ccc(-c2cc(C(=O)N(C)CC(=O)Nc3ccccc3Cl)c3ccccc3n2)cc1OC,1.05%
7,COc1cc2[nH]c(=O)n(CCC(=O)NC3CCN(Cc4ccccc4)CC3)c(=O)c2cc1OC,-8.24%
8,COCCN(CCOC)C(=S)Nc1ccccc1Cl,3.22%
9,CCOc1ccc(Br)cc1S(=O)(=O)N1CCC(C(=O)O)CC1,39.3% (active)
10,CC1CC(C)CN(C/C=C/c2ccccc2[N+](=O)[O-])C1 (configuration not stated),7.28%
11,COc1ccccc1S(=O)(=O)NCc1ccc(C(=O)N(C)Cc2ccc(F)cc2)cc1,-9.99%
12,CCOC(=O)c1sc(NC(=O)C2CSC3(C)CCC(=O)N23)nc1C (configuration not stated),-25.8%
13,Cc1ccc2nc(NC(=O)C3CSC4(C)CCC(=O)N34)sc2c1 (configuration not stated),-20%
14,CC(=O)Nc1ccc(NC(=O)CSc2nnc(C3CC3)n2-c2ccccc2)cc1,2.45%
15,CC1CN(C(=O)CCC(=O)NC2CCN(Cc3ccccc3)CC2)c2ccccc2O1 (configuration not stated),-8.98%
16,COc1ccccc1C(CNC(=O)c1ccc(C)c(S(=O)(=O)N2CCCCC2)c1)N(C)C (configuration not stated),8.09%
17,CC(C(=O)NC1CCCC1)N1CCN(S(=O)(=O)c2ccccc2Cl)CC1 (configuration not stated),10.1%
18,COC(=O)c1ccc(CN2CCC(CO)(Cc3ccc(OC)cc3)CC2)cc1,63.2% (active)
19,CC1CN(C(=O)CCC(=O)NCc2cccnc2)c2ccccc2O1 (configuration not stated),35.5% (active)
20,Cc1ccc(CN2CCN(Cc3cn(C)nc3-c3ccccc3)CC2CCO)o1 (configuration not stated),9.07%
21,NC(=O)c1ccsc1NC(=O)COC(=O)COc1ccc(C=O)cc1,0.0079%
22,Cc1ccc(S(=O)(=O)N2CCN(C(=O)COC(=O)c3c(C)cc(C)cc3C)CC2)c(C)c1,-0.571%
23,Cc1ccc(NC(=S)NC(=O)/C=C/c2ccc(Cl)cc2)cc1,-2.32%
